Screens from PubChem.
Dicer processing: inhibitors of human Dicer processing of pre-microRNA. Q9UPY3. cat-ELCCA pre-miR-21 Dicer processing, chemiluminescence; stronger effect = higher value. z-score at 25 µM. 6% of 47,000 active; in the data active = z-score above about 3, passing the limit was not always enough;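 note: plate controls were vehicle for no effect and no enzyme for full effect; higher signal means more uncleaved substrate so more Dicer inhibition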
* hit, by the source's call. The entries come from a sample that favours hits as a whole.

SMILES	Dicer processing
CCCCN1CN=C(Nc2nc(C)c3cc(OCC)ccc3n2)NC1	1.2
CCSc1sc(CC)cc1C1C(C(=O)Nc2cccnc2)=C(C)NC2=C1C(=O)CC(C)(C)C2 (stereo not given)	1.56
Cc1ccc2ncc(NC(=O)c3ccc(C(C)(C)C)cc3)c(=O)n2c1	0.34
CC1=CC(C)(C)Nc2ccc(OC(=O)COc3ccccc3)cc21	-3.41
O=C1CC2(CCCC2)C(=O)N1c1ccc(S(=O)(=O)N2CCN(Cc3c(F)cccc3Cl)CC2)cc1Cl	-0.17
O=S(=O)(Nc1ccccc1Cl)c1ccc(F)cc1	-0.45
Cn1c(=O)c2c(nc(N3CCCCCC3)n2Cc2ccccc2Cl)n(C)c1=O	-0.58
COc1ccc(C2CC(=O)C3=C(C2)Nc2ccccc2NC3c2ccc(F)c(Br)c2)cc1 (stereo not given)	5.2*
C=CCn1c2ccccc2c2nnc(SCC(=O)Nc3nc(C)c(C(=O)OCC)s3)nc21	4.89*
Cc1ccc(C)n1-c1cc([N+](=O)[O-])ccc1N1CCN(S(=O)(=O)c2cn(C)cn2)CC1	4.85*
N[C@@H](Cc1c[nH]c2ccccc12)C(=O)O	-1.05
Cn1nc(-c2ccc(Br)s2)c(Br)c1C(F)(F)F	44.6*
COC(=O)C(O)(NC(=O)c1ccccc1Cl)C(F)(F)F (stereo not given)	3.85*
c1ccc(CN=C2SC(=Nc3ccccc3)C3=C2CCCC3)cc1	-0.66
CC1CCc2c(sc(NC(=O)c3ccco3)c2C(=O)O)C1 (stereo not given)	1.51
Brc1cccc(CN2CCN(Cc3ccncc3)CC2)c1	2.78
CN1CNc2c(c(=O)n(C)c(=O)n2C)C1	-2.45
CCOC(=O)C1=C(C)NC2=C(C(=O)CCC2)C1c1ccc(OC)cc1OC (stereo not given)	0.02
CN(/N=C/c1ncc(C(F)(F)F)cc1Cl)C(=O)c1ccccc1Cl	0.44
Cc1ccc(SCc2cc(=O)[nH]c(Nc3nc(C)c4cccc(C)c4n3)n2)cc1	1.82
CCOC(=O)C(O)(NC(=O)c1ccc(Cl)cc1Cl)C(F)(F)F (stereo not given)	0.69
O=C(c1ccco1)N(c1cc2sc(=O)oc2c2ccccc12)S(=O)(=O)c1ccc(F)cc1	0.98
CC1CN(Cc2c(O)ccc3c(=O)c(Oc4ccc5ccccc5c4)c(C(F)(F)F)oc23)CC(C)O1 (stereo not given)	1.25
CC1(C)Cc2nc3sc4c(NCC5CCCO5)ncnc4c3cc2CO1 (stereo not given)	5.74*
O=C1OCCC1Sc1nnc(-c2ccc(Cl)cc2)o1 (stereo not given)	-2.13
SMILES	Dicer processing
Cc1ccc(C)c(S(=O)(=O)N2CCC(C)CC2)c1	-0.73
N#Cc1cccc(Nc2ncnc(N)n2)c1	1.2
CSc1ccc(C=C2C(=O)OC(C)(C)OC2=O)s1	0.88
Cc1cc(/C=C2\N=COC2=O)ccc1C(F)(F)F	4.1*
CCN(CCS(=O)(=O)c1ccc(Cl)cc1)C(=O)Nc1ccccc1	3.32*
S=C(Nc1ccc(Cl)c(Cl)c1)Nc1cc(-c2cccs2)[nH]n1	-0.42
CCN(C(=O)c1cnccc1C(F)(F)F)c1cccc(C)c1C	-0.66
Cc1ccc(C(CC(=O)c2ccco2)SCCO)cc1 (stereo not given)	-1.85
O=[N+]([O-])c1ccc(Oc2ccc(Cl)cc2Cl)cc1C(F)(F)F	0.22
CCOC(=O)NC(=O)c1cn(Cc2cccs2)c(=O)n(C)c1=O	-1.05
COc1ccc(C2NC(=O)c3c(sc4c3CCCC4)N2)cc1 (stereo not given)	-1.21
OC(CNC1CCCCC1)Cn1c2ccccc2c2ccccc21 (stereo not given)	-0.84
CC1=CC(C)(C)Nc2ccc(OC(=O)c3cccc(Br)c3)cc21	3.07*
Cc1ccc(S(=O)(=O)Oc2ccc(-c3ccc(OS(=O)(=O)c4ccc(C)cc4)cc3)cc2)cc1	-0.18
Cc1cccnc1Nc1nc(-c2cccnc2)cs1	1.21
Cc1c(C(=O)Nc2ccc(Cl)cc2)cc(C(C)(C)C)n1-c1ccccc1	0.34
CSc1nnc2c(n1)OC(c1ccc(Cl)cc1)N(C(C)=O)c1ccccc1-2 (stereo not given)	1.57
Cc1nc(N2CCN(c3cccc(Cl)c3)CC2)nc2c1C(=O)CCC2	-1.28
CCC1CCC(C)N(C(=S)Nc2ccc(Br)cc2C)C1 (stereo not given)	1.77
Cc1cccc(Nc2ncncc2C#N)c1C	3.74*
CCOC(=S)Nc1cccc2ccccc12	-1.19
COc1ccc(OC)c(CN2CCN(S(=O)(=O)c3ccc(Cl)cc3)CC2)c1	3.07*
O=[N+]([O-])c1cccnc1N/N=C/c1cccc(C(F)(F)F)c1	-0.5
Brc1cccc(CSc2nc3ncccc3[nH]2)c1	1.2
CCn1c(C)nc2cc(S(=O)(=O)N3CCOCC3)ccc21	0.56
SMILES	Dicer processing
COc1cc([N+](=O)[O-])c(OC)cc1SCC(=O)NNC(=S)Nc1cccc(Cl)c1C	0.92
Cn1ccnc1SCC(=O)N1CCCC1	4.45*
OCCCNCC(O)CN1c2ccccc2Sc2ccccc21 (stereo not given)	2.26
Cc1ccc2nc(Nc3nc(C)c4ccccc4n3)[nH]c(=O)c2c1	-0.36
Cc1ccccc1CN1C(=O)C(O)(CC(=O)c2ccco2)c2cc(Cl)ccc21 (stereo not given)	2.3
O=C(O)CCC(=O)N1CCc2c([nH]c3ccccc23)C1C(F)(F)F (stereo not given)	1.03
Cc1ccc(/C(O)=C2\C(=O)C(=O)N(Cc3cccnc3)C2c2cccc(Br)c2)cc1 (stereo not given)	0.29
